Activity calls are given as the source filed them. How the source made its calls: active means hit-call score of the fitted dose curve at least 0.9, where 1 is the maximum; inactive means score below 0.9.
Experiments:
[1] = APR_HepG2_CellCycleArrest_1hr: Apredica 1-hour HepG2 Assay for Cell Cycle Arrest (AID 2282666); settings: high-content imaging, actives raise or lower the signal
In short: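 HepG2 cells exposed for 1 h to 0.39–200 uM compound (0.5% DMSO). Fixed, Hoechst-stained nuclei imaged by ArrayScan; DNA content quantified by Cell Cycle analysis; bidirectional fit against DMSO.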

[2] = APR_HepG2_CellLoss_1hr: Apredica 1-hour HepG2 Assay for Cell Loss (AID 2282668); settings: high-content imaging;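 further: curves fitted both ways against DMSO so gain or loss of cells counts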
In short: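 HepG2 cells were treated for 1 h with compound at 0.39–200 uM, in duplicate, in 0.5% DMSO. After formaldehyde fixation, Hoechst 33342-stained nuclei were imaged on an ArrayScan to count cells. Data were fitted bidirectionally versus DMSO.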

[3] = APR_HepG2_MicrotubuleCSK_1hr: Apredica 1-hour HepG2 Assay for Microtubule CSK Stabilty (AID 2282669); settings: HepG2 microtubule cytoskeleton imaging, actives raise or lower the signal
In short: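 HepG2 cells exposed 1 h to 0.39–200 uM compound (0.5% DMSO, duplicates), then formaldehyde-fixed, permeabilized and immunostained for alpha-tubulin with Hoechst nuclei. Imaged by ArrayScan high-content analysis; bidirectional fit versus DMSO.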

[4] = APR_HepG2_MitoticArrest_1hr: Apredica 1-hour HepG2 Assay for Mitotic Arrest (AID 2282672); settings: high-content imaging, actives raise or lower the signal
In short: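 HepG2 cells exposed 1 hr to compounds at 0.39–200 uM (0.5% v/v DMSO final), then fixed in 3.7% formaldehyde and immunostained for phospho-histone H3 with Hoechst 33342. Mitotic arrest scored by automated fluorescence imaging, fitted bidirectionally versus DMSO.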

[5] = APR_HepG2_P-H2AX_1hr: Apredica 1-hour HepG2 Assay for H2AX Phosphorylation (AID 2282673); settings: high-content imaging, actives raise or lower the signal
In short: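 HepG2 dosed 1 hr at 0.39-200 uM (0.5% DMSO final), duplicate. Fixed in 3.7% formaldehyde, Triton permeabilized, immunostained for phospho-histone H2A.x (1:200) with Hoechst 33342; ArrayScan 20x imaging, bidirectional fit vs DMSO.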

[6] = APR_HepG2_CellCycleArrest_24hr: Apredica 24-hour HepG2 Assay for Cell Cycle Arrest (AID 2282905); settings: imaging, actives raise or lower the signal;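 further: cell cycle arrest scored as ratio of 2N to 4N nuclear DNA content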
In short: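 HepG2, 24 hr dosing, 10-pt 0.39–200 uM in duplicate, 0.5% DMSO. Fixed 3.7% formaldehyde, permeabilized 0.5% Triton X-100, Hoechst 33342 2 ug/mL. Imaged 20x; nuclear DNA content quantified; bidirectional fit vs DMSO.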

[7] = APR_HepG2_StressKinase_1hr: Apredica 1-hour HepG2 Assay for Stress Kinase (AID 2282906); settings: HepG2 stress kinase (phospho-c-Jun) imaging, actives raise or lower the signal
In short: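 HepG2 cells dosed 0.39-200 uM (0.5% DMSO) for 1 h, then formaldehyde-fixed. Stress kinase read by phospho-c-Jun immunofluorescence using high-content imaging; bidirectional fit vs DMSO.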

[8] = APR_HepG2_NuclearSize_24hr: Apredica 24-hour HepG2 Assay for Nuclear Size (AID 2282907); settings: high-content imaging, actives raise or lower the signal
In short: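 HepG2, 24 hr dosing, 10-pt 0.39–200 uM, duplicates, 0.5% DMSO final; 3.7% formaldehyde fix, 0.5% Triton X-100; Hoechst 33342 nuclear stain; ArrayScan HCS, Cell Cycle analysis → nuclear size; bidirectional fit vs DMSO.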

[9] = APR_HepG2_CellLoss_24hr: Apredica 24-hour HepG2 Assay for Cell Loss (AID 2282908); settings: high-content imaging;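 on AC50: fit in both directions so a hit may be cell loss or gain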
In short: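 10-pt dose, 0.39–200 uM, n=2/plate; DMSO 0.5% v/v final as negative control. Fix 3.7% formaldehyde 30 min RT, permeabilize 0.5% Triton X-100, stain Hoechst 33342 2 ug/mL, image 20x. Nuclear count, bidirectional fit vs DMSO.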

[10] = APR_HepG2_MicrotubuleCSK_24hr: Apredica 24-hour HepG2 Assay for Microtubule CSK Stabilty (AID 2282909); settings: HepG2 microtubule cytoskeleton imaging, actives raise or lower the signal
In short: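 Human liver HepG2, 24 h dosing, 0.39–200 uM ×10 conc, dup, 0.5% DMSO. 3.7% formaldehyde fix, 0.5% Triton perm, anti-alpha-tubulin (1:200)/Cy5 secondary + Hoechst. HCS imaging, 6 fields/well; gain/loss fit vs DMSO.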

[11] = APR_HepG2_MitoticArrest_24hr: Apredica 24-hour HepG2 Assay for Mitotic Arrest (AID 2282910); settings: high-content imaging, actives raise or lower the signal
In short: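 HepG2 cells, 24 h exposure at 0.39-200 uM (10 concentrations, duplicate, 0.5% DMSO). Fixed, stained for phospho-histone H3 with Hoechst; imaged by high-content microscopy, bidirectional fit versus DMSO.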

[12] = APR_HepG2_MitoMembPot_24hr: Apredica 24-hour HepG2 Assay for Mitochondrial Membrane Potential (AID 2282911); settings: imaging, actives raise or lower the signal
In short: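 HepG2 cells exposed 24 h to 0.39–200 uM compounds in duplicate, 0.5% v/v DMSO final. MitoTracker Red CMXRos 250 nM loaded 30 min before formaldehyde fixation; high-content imaging at 20x, bidirectional fit versus DMSO.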

[13] = APR_HepG2_MitoMass_24hr: Apredica 24-hour HepG2 Assay for Mitochondrial Mass (AID 2282912); settings: high-content imaging, actives raise or lower the signal
In short: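 Mitochondrial mass is read as MitoTracker Red fluorescence intensity from automated imaging, with bidirectional curve fitting relative to DMSO. HepG2 cells received compound (0.39–200 uM, 0.5% DMSO final) for 24 hr and were dye-loaded (250 nM, 30 min) before formaldehyde fixation.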

[14] = APR_HepG2_CellCycleArrest_72hr: Apredica 72-hour HepG2 Assay for Cell Cycle Arrest (AID 2282914); settings: high-content imaging, actives raise or lower the signal
In short: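 HepG2 cells exposed 72 h in duplicate to 0.39–200 uM compound, 0.5% DMSO final. Formaldehyde-fixed, Hoechst 33342-stained nuclei imaged at 20x, six fields per well; DNA content per valid cell quantified by cell-cycle image analysis, bidirectional fit versus DMSO.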

[15] = APR_HepG2_CellLoss_72hr: Apredica 72-hour HepG2 Assay for Cell Loss (AID 2282915); settings: high-content imaging
In short: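 HepG2 cells exposed 72 h to compound at 0.39–200 uM (10 concentrations, duplicate) in 0.5% DMSO. Fixed with 3.7% formaldehyde and Hoechst 33342-stained. Imaged at 20x; nuclear count gives cell number, fitted bidirectionally versus DMSO.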

[16] = APR_HepG2_NuclearSize_1hr: Apredica 1-hour HepG2 Assay for Nuclear Size (AID 2282670); settings: high-content imaging, actives raise or lower the signal
In short: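 HepG2 cells dosed 1 hr with 0.39–200 uM compound (0.5% DMSO), formaldehyde-fixed, Hoechst 33342-stained and imaged at 20x; nuclear diameter from nuclear stain, fitted bidirectionally against DMSO.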

[17] = APR_HepG2_p53Act_1hr: Apredica 1-hour HepG2 Assay for p53 Activation (AID 2282671); settings: high-content imaging, actives raise or lower the signal
In short: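 HepG2 cells treated 1 h with compound at 0.39–200 uM (10 concentrations, duplicate) in 0.5% DMSO. Formaldehyde-fixed, permeabilised cells immunostained for p53 with Hoechst 33342; high-content imaging, bidirectional fit versus DMSO.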

[18] = APR_HepG2_MitoMass_1hr: Apredica 1-hour HepG2 Assay for Mitochondrial Mass (AID 2282674); settings: high-content imaging, actives raise or lower the signal
In short: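 HepG2 cells dosed 1 hr with 0.39-200 uM compound (0.5% DMSO), duplicate wells. Mitochondria stained with 250 nM MitoTracker Red CMXRos for 30 min before formaldehyde fixation, imaged at 20x by ArrayScan; bidirectional fit versus DMSO.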

[19] = APR_HepG2_p53Act_24hr: Apredica 24-hour HepG2 Assay for p53 Activation (AID 2282913); settings: high-content imaging, actives raise or lower the signal;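 further: p53 protein immunofluorescence averaged per cell in HepG2 with Hoechst nuclei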
In short: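 HepG2 cells exposed 24 h to compounds at 0.39–200 uM in duplicate, 0.5% v/v DMSO final; fixed, permeabilized, stained with anti-p53 antibody and Hoechst 33342; fluorescence imaging; bidirectional curve fit versus DMSO.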

[20] = APR_HepG2_MitoMembPot_1hr: Apredica 1-hour HepG2 Assay for Mitochondrial Membrane Potential (AID 2282675); settings: imaging, actives raise or lower the signal
In short: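 HepG2 cells dosed 1 hour with 0.39–200 uM compound in duplicate, 0.5% DMSO final. MitoTracker Red CMXRos (250 nM, 30 min) loaded before formaldehyde fixation; fluorescence quantified by high-content imaging, bidirectional fitting versus DMSO.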

Measured: AC50

O=C(O)c1cc(Oc2ccc(C(F)(F)F)cc2Cl)ccc1[N+](=O)[O-]
not listed: [16] | [17] | [18] | [19] | [20]
inactive: all other assays above

COP(=O)(OC)SCn1c(=O)oc2cc(Cl)cnc21
active: [9] 32.9 µM | [10] 30.2 µM | [14] 47.4 µM | [15] 37.8 µM
not listed: [20]
inactive: all other assays above

O=c1ccc(=O)[nH][nH]1
not listed: [5] | [6] | [8] | [18] | [20]
inactive: all other assays above

CC(Oc1cccc(Cl)c1)C(=O)O (stereo not drawn)
not listed: [5] | [6] | [8]
inactive: all other assays above

CCOP(=O)(NC(C)C)Oc1ccc(SC)c(C)c1 (stereo not drawn)
active: [15] 89.2 µM
not listed: [3] | [6] | [18] | [20]
inactive: all other assays above

COc1ccc(C(=CC(=O)N2CCOCC2)c2ccc(Cl)cc2)cc1OC
active: [12] 8.19 µM | [15] 31.1 µM
not listed: [3] | [16]
inactive: all other assays above

CCOP(=S)(OCC)OC(Cl)C(Cl)(Cl)Cl (stereo not drawn)
active: [9] 97.5 µM | [12] 151 µM | [14] 165 µM | [15] 144 µM
not listed: [3] | [5] | [8] | [16] | [18]
inactive: all other assays above

CC(C)[C@H](C(=O)O[C@H](C#N)c1cccc(Oc2ccccc2)c1)c1ccc(Cl)cc1
not listed: [3] | [5] | [8] | [16] | [18] | [20]
inactive: all other assays above

CCOC(=O)CC(SP(=O)(OC)OC)C(=O)OCC (stereo not drawn)
not listed: [3] | [5] | [6] | [8] | [16] | [18]
inactive: all other assays above

CCC(=O)Nc1ccc(Cl)c(Cl)c1
not listed: [3] | [5] | [6] | [8] | [18] | [20]
inactive: all other assays above

COP(=O)(OC)OC(Br)C(Cl)(Cl)Br (stereo not drawn)
active: [9] 45 µM | [10] 34.1 µM | [11] 34.2 µM | [15] 29.7 µM
inactive: [1] | [2] | [16] | [4] | [18] | [7] | [12] | [13] | [14]

C#CCC1=C(C)C(OC(=O)C2C(C=C(C)C)C2(C)C)CC1=O (stereo not drawn)
active: [6] 151 µM | [9] 89.4 µM | [14] 104 µM
not listed: [3] | [16] | [18] | [20]
inactive: all other assays above

CNC(=O)ON=C(SC)C(=O)N(C)C
active: [15] 100 µM
not listed: [3] | [5] | [6] | [8] | [20]
inactive: all other assays above

CCC(=NOC/C=C/Cl)C1=C(O)CC(C2CCOCC2)CC1=O (stereo not drawn)
not listed: [3] | [5] | [6] | [16]
inactive: all other assays above

CSC1=N[C@@](C)(c2ccccc2)C(=O)N1Nc1ccccc1
active: [10] 43.3 µM | [15] 12.2 µM
not listed: [3] | [8] | [16] | [20]
inactive: all other assays above

COc1cccc(C(=O)NN(C(=O)c2cc(C)cc(C)c2)C(C)(C)C)c1C
not listed: [3] | [8] | [16] | [18] | [20]
inactive: all other assays above
